Assay results reported in PubChem BioAssay (Tox21).
“And” between values parts separate entries of the source, which are not always exact repeats. Equal values may be shown once. Results filed as inconclusive are left out. More than one record can exist for a structure, and the calls need not agree. The source made the active and inactive calls. Unless noted, calls follow the shape of the dose curve; as a rule, active = well fitted curve in the direction sought with a large enough effect in the repeat runs; inconclusive = weak or mixed curves; inactive = no such curve, though single readings can be large; an effect the other way counts as inactive or inconclusive.

Experiments:
[1] = qHTS assay to identify small molecule agonists of the hypoxia (HIF-1) signaling pathway (AID 1224846; active = well fitted activation curve with a large enough effect in the signal ratio in the repeat runs, not every such curve was filed as active; the % refers to the signal ratio; also: potency is read from the fitted curve at half-maximal effect)
Outline: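 Measured by blue/green FRET after loading CCF4-AM: beta-lactamase expressed from a hypoxia response element in ME-180 cells. Test agents were delivered in DMSO and left 17 hrs; cells had been plated 5 hrs earlier in low-serum (0.5% dialyzed FBS) medium.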

[2] = qHTS assay to identify small molecule agonists of the estrogen related receptor (ERR) signaling pathway from Tox21 library (AID 1224849; calls by dose curve; also: nearly all actives have a fitted effect of over 15% in size); conditions: ERR reporter cell line, ONE-Glo luciferase, 18 h; at 92.4 µM (top of the series) unless noted
Outline: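 We plated ERR reporter cells, waited 6 h, added compounds in DMSO by pin tool and incubated them 18 h at 37 C. ONE-Glo was then added and luminescence read after 30 min.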

[3] = qHTS RealTime-Glo MT Cell Viability Assay in HEK293 cells - 32 hour (AID 1224868); also: nearly all actives have a fitted effect of over 50% in size; also: potency is read from the fitted curve at half-maximal effect
Outline: (§1)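 Luminescence generated by NanoLuc from substrate produced by living HEK293 cells served as the viability signal. Each value reflects the reading at its stated time point during continuous 40 h compound exposure at 37 C.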

[4] = A CellTox Green Cytotoxicity Assay to monitor cytotoxicity in HEK293 cells - 0 hour (AID 1224869); also: nearly all actives have a fitted effect of over 50% in size
Outline: (§2)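 Each value comes from one timepoint of a single continuous run in which HEK293 cells with CellTox Green were exposed to compound for up to 40 h at 37 C, dye fluorescence rising with cell death.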

[5] = qHTS RealTime-Glo MT Cell Viability Assay in HepG2 cells - 8 hour (AID 1224873); also: nearly all actives have a fitted effect of over 55% in size
Outline: (§3)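 HepG2 cells (600/well) mixed with RealTime-Glo MT reagent, settled 5 h at 37 C/5% CO2 before compound addition. Nonlytic NanoLuc luminescence from viable-cell prosubstrate reduction read repeatedly during 40 h treatment at 37 C.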

[6] = qHTS RealTime-Glo MT Cell Viability Assay in HEK293 cells - 40 hour (AID 1224874); conditions: RealTime-Glo luminescence; max response: stronger effect = lower value; also: nearly all actives have a fitted effect of over 50% in size; also: potency is read from the fitted curve at half-maximal effect
Outline: (§4)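 qHTS format; HEK293 cells with NanoLuc/prosubstrate reagent, 37 C/5% CO2 for 5 h pre-dosing; compounds 23 nL in DMSO; luminescence at each time point reflects viable cells.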

[7] = A CellTox Green Cytotoxicity Assay to monitor cytotoxicity in HepG2 cells - 16 hour (AID 1224876); also: nearly all actives have a fitted effect of over 45% in size; also: potency is read from the fitted curve at half-maximal effect
Outline: (§5)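 Continuous culture of HepG2 cells with a membrane-impermeant DNA dye; rising fluorescence marks dead cells. Compound exposure lasted up to 40 h at 37 C, with reads every 8 h from 0 h.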

[8] = A CellTox Green Cytotoxicity Assay to monitor cytotoxicity in HepG2 cells - 24 hour (AID 1224878); also: nearly all actives have a fitted effect of over 45% in size; also: potency is read from the fitted curve at half-maximal effect
Outline: as §5

[9] = A CellTox Green Cytotoxicity Assay to monitor cytotoxicity in HepG2 cells - 40 hour (AID 1224879); also: nearly all actives have a fitted effect of over 40% in size; also: potency is read from the fitted curve at half-maximal effect
Outline: as §5

[10] = qHTS assay to identify small molecule agonists of H2AX (AID 1224845; active = well fitted activation curve with a large enough effect in the signal ratio in the repeat runs, not every such curve was filed as active; the % refers to the signal ratio; also: potency is read from the fitted curve at half-maximal effect)
Outline: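 Wild-type CHO-K1 cells, plated overnight, exposed 3hr at 37C to 15 concentrations (0.76% DMSO final). Lysed, then HTRF anti-pH2AX (S139) cryptate and anti-H2AX-d2 antibodies, 24 hr room temperature; 665/620 nm emission read.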

[11] = qHTS RealTime-Glo MT Cell Viability Assay in HepG2 cells - 24 hour (AID 1224867); also: nearly all actives have a fitted effect of over 50% in size
Outline: (§6)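 Tox21 10K library screened in qHTS format on HepG2 cells carrying RealTime-Glo reagents. Compounds were added after a 5 h preincubation, and the luminescent signal from continuous culture was measured repeatedly during 40 h treatment.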

[12] = qHTS RealTime-Glo MT Cell Viability Assay in HepG2 cells - 40 hour (AID 1224870); also: nearly all actives have a fitted effect of over 50% in size; also: potency is read from the fitted curve at half-maximal effect
Outline: as §3

[13] = A CellTox Green Cytotoxicity Assay to monitor cytotoxicity in HEK293 cells - 40 hour (AID 1224871); also: nearly all actives have a fitted effect of over 45% in size; also: potency is read from the fitted curve at half-maximal effect
Outline: as §2

[14] = qHTS RealTime-Glo MT Cell Viability Assay in HEK293 cells - 16 hour (AID 1224872); also: nearly all actives have a fitted effect of over 50% in size; also: potency is read from the fitted curve at half-maximal effect; as to activity change, negative = cytotoxicity: top concentration of the series differs between compounds
Outline: as §1

[15] = A CellTox Green Cytotoxicity Assay to monitor cytotoxicity in HEK293 cells - 24 hour (AID 1224875); also: nearly all actives have a fitted effect of over 45% in size; also: potency is read from the fitted curve at half-maximal effect
Outline: as §2

[16] = qHTS RealTime-Glo MT Cell Viability Assay in HepG2 cells - 32 hour (AID 1224877); also: nearly all actives have a fitted effect of over 55% in size
Outline: as §6

[17] = qHTS RealTime-Glo MT Cell Viability Assay in HEK293 cells - 0 hour (AID 1224880)
Outline: as §4

[18] = A CellTox Green Cytotoxicity Assay to monitor cytotoxicity in HEK293 cells - 32 hour (AID 1224881); also: nearly all actives have a fitted effect of over 40% in size; also: potency is read from the fitted curve at half-maximal effect
Outline: as §2

[19] = qHTS assay to identify small molecule agonists of H2AX - cell viability counter screen (AID 1224847; calls by dose curve; also: nearly all actives have a fitted effect of over 30% in size; also: potency is read from the fitted curve at half-maximal effect; as to activity change, negative = cytotoxicity: top concentration of the series differs between compounds)
Outline: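 Read-out: CellTiter-Glo luminescence, 30 min RT. Cells: wild-type CHO-K1, 1000/well, 10% FBS, plated overnight at 37C. Treatment: 15 concentrations, 3 hr, 37C, 0.76% DMSO.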

[20] = qHTS assay to identify small molecule antagonists of the estrogen related receptor (ERR) signaling pathway from Tox21 library (AID 1224848); also: nearly all actives have a fitted effect of over 50% in size; also: potency is read from the fitted curve at half-maximal effect
Outline: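 ERR reporter cell line (from NTP) seeded 2,000 cells/well, rested 6 h at 37 C/5% CO2, then pin-dosed with compounds in DMSO. After 18 h at 37 C, ONE-Glo added; luminescence read after 30 min at room temperature.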
% is scaled to controls: 0 for no effect and ±100 for the full control effect.

CN1CCC(Nc2ncc3ncnc(Nc4ccc(F)c(Cl)c4)c3n2)CC1
inactive: activity change, positive = activation [2] -30.3% [at 42.5 µM] | Potency [4] | Potency [5]
active: Potency [1] 8.49 µM | Potency [3] 10.7 µM | Potency [6] 10.7 µM | Potency [7] 21.3 µM | Potency [8] 23.9 µM | Potency [9] 26.8 µM

CCOC(=O)/C=C(C)/C=C/C=C(C)/C=C/c1c(C)cc(OC)c(C)c1C
inactive: Potency [10] | Potency [11] | Potency [4] | Potency [12] | Potency [13] | Potency [14] | Potency [5] | Potency [15] | Potency [16] | Potency [9] | Potency [17] | Potency [18]

O=c1cccccc1O
inactive: Potency [19] | Potency [11] | Potency [4] | Potency [12] | Potency [13] | Potency [14] | Potency [5] | Potency [15] | Potency [7] | Potency [16] | Potency [8] | Potency [9] | Potency [18]
active: Potency [10] 40.9 µM

CCOC(=O)O[C@]1(C(=O)OCCl)CC[C@H]2[C@@H]3CCC4=CC(=O)C=C[C@]4(C)[C@H]3[C@@H](O)C[C@@]21C
inactive: Potency [10] | Potency [19] | Potency [4] | Potency [12] | Potency [13] | Potency [14] | Potency [5] | Potency [15] | Potency [7] | Potency [16] | Potency [8] | Potency [9] | Potency [18]

NC(=O)N1C(=O)C(C(=O)c2cc(Cl)cs2)c2cc(F)c(Cl)cc21 (configuration not stated)
inactive: Potency [10] | Potency [20] | activity change, positive = activation [2] -9.34% | Potency [3] | Potency [4] | Potency [13] | Potency [14] | Potency [5] | max response [6] -0.493% | Potency [15] | Potency [7] | Potency [8] | Potency [18]

Cc1cccc(CN2CCN(C(c3ccccc3)c3ccc(Cl)cc3)CC2)c1 (configuration not stated)
inactive: Potency [10] | activity change, positive = activation [2] -29.2% [at 42.5 µM] | Potency [11] | Potency [3] | Potency [4] | Potency [12] | Potency [13] | Potency [14] | Potency [5] | max response [6] -13.7% | Potency [15] | Potency [7] | Potency [8] | Potency [9] | Potency [18]
active: Potency [20] 26.6 µM

Nc1ccc2cc(S(=O)(=O)O)cc(O)c2c1N=Nc1ccccc1C(F)(F)F
inactive: Potency [1] | Potency [20] | activity change, positive = activation [2] 0.11% | Potency [11] | Potency [3] | Potency [4] | Potency [12] | Potency [13] | Potency [14] | Potency [5] | max response [6] 0.853% | Potency [15] | Potency [7] | Potency [16] | Potency [8] | Potency [9] | Potency [18]

CCN1/C(=C/C=C/c2sc3ccccc3[n+]2CC)Sc2ccccc21
active: Potency [19] 7.6 µM | Potency [20] 0.231 µM | Potency [3] 1.04 µM | Potency [13] 9.28 µM | Potency [14] 1.04 µM | Potency [6] 0.0585 µM | Potency [8] 1.85 µM | Potency [9] 1.17 µM | Potency [18] 10.4 µM
inactive: activation [1] 0.484% [at 15.8 µM] | activity change, positive = activation [2] -58.8% [at 19 µM] | cytotoxicity [4] -12.5% [at 15.8 µM] | cytotoxicity increase [7] -2.11% [at 15.8 µM] | activity change, negative = cytotoxicity [17] -8.36% [at 15.8 µM]

Oc1ccc2cc(SSc3ccc4cc(O)ccc4c3)ccc2c1
inactive: Potency [1] | activity change, positive = activation [2] -64.5% and -58.9% | Potency [11] | Potency [4] | Potency [12] | Potency [5] | Potency [16] | Potency [8] | Potency [17]
active: Potency [19] 89.9 µM | Potency [20] 61.2 µM and 54.5 µM | Potency [13] 49 µM and 24.5 µM | Potency [14] 49 µM | Potency [6] 55 µM | Potency [18] 43.7 µM and 19.5 µM
inactive and 21.9 µM (active): Potency [9]

c1cc(C(c2ccc(OCC3CO3)cc2)c2ccc(OCC3CO3)cc2)ccc1OCC1CO1 (configuration not stated)
inactive: Potency [10] | Potency [19] | Potency [4] | Potency [14] | Potency [5] | Potency [15] | Potency [7] | Potency [9] | Potency [17]
active: Potency [12] 54.9 µM

CC(=O)S[C@@H]1CC2=CC(=O)CC[C@]2(C)[C@H]2CC[C@@]3(C)[C@@H](CC[C@@]34CCC(=O)O4)[C@H]12
active: Potency [9] 54.9 µM
inactive: Potency [1] | Potency [19] | Potency [4] | Potency [12] | Potency [13] | Potency [15] | Potency [7] | Potency [17] | Potency [18]

CC(C)(C)CC(C)(C)c1ccc(O)c(Cc2ccc(Cl)cc2Cl)c1
inactive: Potency [4] | Potency [17]
active: Potency [10] 19.6 µM | Potency [19] 15.6 µM | Potency [3] 21.3 µM | Potency [13] 23.9 µM | Potency [14] 21.3 µM | Potency [6] 23.9 µM | Potency [15] 26.8 µM | Potency [18] 23.9 µM

O=C(Nc1ccc(Oc2ccc(Cl)cc2)c(Cl)c1)c1cc(I)cc(I)c1O
inactive: Potency [10] | activity change, positive = activation [2] -35.9% [at 42.5 µM] | Potency [11] | Potency [3] | Potency [4] | Potency [12] | Potency [13] | Potency [14] | Potency [5] | max response [6] 2.12% | Potency [15] | Potency [7] | Potency [16] | Potency [8] | Potency [9] | Potency [18]

Clc1ccc2cc3ccccc3cc2c1
active: Potency [1] 30.9 µM
inactive: Potency [19] | Potency [20] | activity change, positive = activation [2] 8.76% | Potency [11] | Potency [4] | Potency [12] | Potency [13] | Potency [5] | Potency [15] | Potency [7] | Potency [16] | Potency [8] | Potency [18]

Cc1ccc2oc(CN(Cc3ccccc3)C(=O)Nc3c(F)cc(F)cc3F)c(-c3ccc(Cl)cc3)c2c1
inactive: Potency [10] | activity change, positive = activation [2] -42.4% | Potency [3] | Potency [4] | Potency [13] | Potency [14] | max response [6] -18.1% | Potency [15] | Potency [8] | Potency [9] | Potency [17] | Potency [18]
active: Potency [20] 23.6 µM
